High-throughput results (PubChem BioAssay)
Most compounds without a hit are left out; they make up all but 11% or so of the library.
HSD17B inh: qHTS Assay for Inhibitors of HSD17B4, hydroxysteroid (17-beta) dehydrogenase 4; 3-hydroxyacyl-CoA dehydrogenase type-2 (Homo sapiens), Q99714; recombinant HSD17B10, NADH fluorescence kinetic; Potency, µM (top dose mostly 57.1 µM), inactives show top-dose activity change, negative = inhibition, usual class: inhibitors; actives 7.6% (n = 75,000);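 note: the protocol describes HADH2 (HSD17B10) and not the HSD17B4 of the title; nearly all actives have a fitted effect of over 70% in size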
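20 nM HADH2, pH 9.0 Tris/Tween; cpd preinc 15 min RT; start w/ 1 mM NAD+ + 90 uM b-hydroxybutyryl-CoA; kinetic fluor ex360/em450 q30s x 4 min; delta last-first.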
ERK AVP block: qHTS Assay for Inhibitors of the ERK Signaling Pathway using a Homogeneous Screening Assay. HEK293-V1b, vasopressin-stimulated pERK AlphaScreen. Potency, µM (series often up to 57.5 µM), for the others: at the highest dose activity, negative = inhibition, usual class: inhibitors. actives 0.99% (n = 72,000); note: nearly all actives have a fitted effect of over 55% in size
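Phosphorylated ERK1/2 detected via AlphaScreen bead proximity in lysates of V1b-expressing HEK293 cells given 25 nM vasopressin for 5 min after 30 min compound exposure (37 °C). AC50 from Hill equation; basal DMSO 0%, vasopressin 100%.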
ALOX15 inhib: qHTS Assay for Inhibitors of 15-hLO (15-human lipoxygenase); Potency, µM (titrated, usually from 57.1 µM), for the others: top-dose activity change, negative = inhibition, hits mostly inhibitors; AID 887, 2007; purified 15hLO-1, xylenol orange hydroperoxide absorbance; Polyunsaturated fatty acid lipoxygenase ALOX15 (Homo sapiens), P16050; actives 1.4% (n = 74,000); note: nearly all actives have a fitted effect of over 55% in size
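Readout: Fe(III)-xylenol orange absorbance, 573-to-405 nm ratio as reaction progress. Enzyme 40 nM purified human 15hLO-1, substrate 50 uM arachidonic acid, 6 min RT after 15 min compound preincubation; Hepes pH 7.5 buffer with Triton X-100.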
FLuc inh: qHTS Assay for Inhibitors of Firefly Luciferase. Luciferin 4-monooxygenase (Photinus pyralis), P08659. Potency, µM (highest dose often 57.1 µM), for inactives: at the highest dose activity change, negative = inhibition, actives largely listed as inhibitors. actives 2.2% (n = 72,000). purified firefly luciferase, luminescence, 8 min; note: nearly all actives have a fitted effect of over 40% in size
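Titration-based qHTS; buffer 50 mM imidazole pH 7.2, 50 mM KCl, 7 mM MgCl2, 10 uM ATP, 0.01% Tween 20, 0.05% BSA; luciferase/luciferin detector mix added after compound; 8 min, ambient; luminescence.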
Bst PK mod: Pyruvate Kinase | purified pyruvate kinase, luminescence ATP production; ribose 5-phosphate activator present at AC10 | Potency, µM | actives 1.2% (n = 51,000) | AID 361, 2006; in the data active = potency below about 11 µM; inconclusive = mostly about 12 µM to 25 µM;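 the screen sought inhibitors and activators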;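 note: scaled between full activation by ribose 5 phosphate and full inhibition by luteolin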
HADH2 inhib: qHTS Assay for Inhibitors of HADH2 (Hydroxyacyl-Coenzyme A Dehydrogenase, Type II); Potency, µM (titrated, usually from 57.1 µM), for the others: at the highest dose activity change, negative = inhibition, usual class: inhibitors; actives 3.4% (n = 73,000); recombinant HADH2, NADH fluorescence, beta-hydroxybutyryl-CoA; 3-hydroxyacyl-CoA dehydrogenase type-2 (Homo sapiens), Q99714; note: nearly all actives have a fitted effect of over 60% in size
Target sequence (Q99714 whole entry, looked up, one chain of several): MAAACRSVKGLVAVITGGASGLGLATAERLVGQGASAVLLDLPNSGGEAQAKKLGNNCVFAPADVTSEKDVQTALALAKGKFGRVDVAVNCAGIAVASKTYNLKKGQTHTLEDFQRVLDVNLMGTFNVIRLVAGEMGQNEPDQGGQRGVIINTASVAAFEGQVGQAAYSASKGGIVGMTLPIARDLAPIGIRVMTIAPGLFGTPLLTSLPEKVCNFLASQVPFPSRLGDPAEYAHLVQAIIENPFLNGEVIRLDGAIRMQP
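His-tagged recombinant enzyme from E. coli, 20 nM, preincubated 15 min RT with compound; reaction started with 1 mM NAD+ and 90 uM beta-hydroxybutyryl-CoA in 100 mM Tris-HCl pH 9.0. NADH fluorescence (ex 360/em 450) read over 4 min; last-minus-first difference.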
The depositor's hits bear a star; i = inactive; ? = inconclusive; . = no result shown; [ ] = dose if it differs, or a comment. Unless noted, calls come from the whole dose curve; as a rule, active = well fitted curve in the direction sought with a large enough effect; inconclusive = small, poorly fitted or top-dose-only effect, or another doubt; inactive = no such curve, though single readings can be large; an effect the other way counts as inactive or inconclusive. Unless noted, % is set by controls: 0 for no effect and ±100 for the full control effect; potency is the fitted concentration of half-maximal effect.

SMILES	HSD17B inh	ERK AVP block	ALOX15 inhib	FLuc inh	Bst PK mod	HADH2 inhib
COc1cccc2c(=O)n(CC(=O)NC3CCCCC3)ccc12	31.6µM*	.	-10.2%	2.0%	.	?
COc1ccc(-c2cc(C(=O)NCc3ccccc3)no2)cc1OC	25.1µM*	-1.6%	-1.6%	0.4%	>57	i
CN(C)c1ccc2c(c1)OC(N)=C(C#N)C2c1cccc(F)c1 (stereo not given)	-20.6%	?	12.6µM*	-6.7%	.	-3.4%
Cn1nccc1C(=O)OCC(=O)Nc1nc(-c2ccccc2)cs1	-5.0%	20µM*	-11.7%	-10.6%	.	-11.8%
COc1cc(OC)c(-c2nn3c(-c4ccco4)nnc3s2)cc1OC	?	?	-17.9%	-4.5%	>57	39.8µM*
CCNc1ncc2nc(C)c(=O)n(CCC#N)c2n1	31.6µM*	?	2.0%	1.3%[11.4 µM]	.	21.8%
COc1ccc2[nH]c(=O)c(CN(CCO)C(=O)c3ccccc3F)cc2c1	25.1µM*	-15.8%	-8.3%	-33.7%	>57	-10.5%
c1ccc(-c2noc(-c3ccc4ccccc4c3)n2)nc1	.	-23.7%	-21.9%	0.199µM*	0.156*	?
COc1ccc(C#CC2C=CC(Oc3cc(C)cc(C)c3)C(CO)O2)cc1 (stereo not given)	-1.8%[11.4 µM]	8.5%[11.5 µM]	-2.2%[11.4 µM]	.	.	0.3%[11.4 µM]
COc1cccc(Nc2ncc3nc(C)c(=O)n(-c4ccccc4)c3n2)c1	-1.8%	1.2%	3.3%	-1.2%[11.4 µM]	.	10.4%
CN1CCN(C(=O)c2cc(-c3ccc(O)cc3)on2)CC1	-2.9%	-8.9%	1.8%	-8.1%	.	-17.2%
CC(C)[C@@H](CC(=O)N[C@@H]1CCCC[C@H]1C(=O)N[C@H](CC(=O)N[C@@H](CCC(=O)O)CC(=O)O)Cc1ccccc1)NC(=O)C[C@H](Cc1c[nH]c2ccccc12)NC(=O)[C@@H]1CNCC[C@H]1N	.	.	.	.	.	-10.2%
Nc1nc2c(nc(Br)n2[C@@H]2O[C@H]3COP(=O)(O)O[C@@H]3[C@H]2O)c(=O)[nH]1	1.2%	-5.8%	3.5%	-3.4%	.	-11.0%
COc1ccccc1CCn1c(=O)c(-c2ccc(F)c(F)c2)nc2cncnc21	?	?	-23.1%	1.9%[11.4 µM]	.	3.8%
CCOC(=O)C1CCN(C(=O)c2cc3cc4cc(OC)ccc4nc3o2)CC1	25.1µM*	2.9%	-6.5%	-5.2%	i	-11.0%
COc1ccc(-c2nc(-c3ccccc3OC)no2)cc1OC	?	-10.5%	-5.6%	15.8µM*	i	8.9%
CC(=O)OC[C@H]1O[C@@H](O/N=C(\C)CCC(=O)OC[C@@H]2O[C@H](C#Cc3ccccc3)C=C[C@@H]2Oc2ccc(C)cc2)[C@H](OC(C)=O)[C@@H](OC(C)=O)[C@H]1OC(C)=O	-4.4%[11.4 µM]	-7.8%[11.5 µM]	5.3%[11.4 µM]	0.7%[11.4 µM]	.	12.4%[11.4 µM]
NC(=O)c1cnn2c(C(F)(F)F)cc(-c3ccccc3)nc12	?	?	3.4%	4.2%	11.3*	9.5%
c1ccc(-n2nnnc2SCc2cn3ccccc3n2)cc1	0.7%	-4.5%	0.7%	-1.1%	>57	-2.1%
Cn1c(C(=O)N2CCN(C3CCCCC3)CC2)cc2c(=O)n(C)c3ccccc3c21	3.4%	-4.6%	1.5%	3.6%	.	7.6%
Nc1ccccc1[N+](=O)[O-]	-1.5%	-11.9%	-0.4%	.	.	-5.1%
CN(c1ccc(O)cc1)c1nc(-c2ccccc2)cs1	-5.6%	-24.9%	-66.0%	12.6µM*	?	?
COC(=O)c1c(NC(=O)CN2CCOCC2)sc2c1CCC(C)C2 (stereo not given)	47.6%	?	-22.6%	?	>57	1.8%
CCOC(=O)c1c(NC(=O)CSc2nnc(-c3ccccc3C)n2C)sc(C(C)=O)c1C	?	?	-27.0%	8.1%	>57	25.1µM*
OC(COc1ccc2cc(Br)ccc2c1)CN1CCN(c2ccccn2)CC1 (stereo not given)	-1.1%	25.1µM*	-14.9%	0.0%	>57	7.2%
SMILES	HSD17B inh	ERK AVP block	ALOX15 inhib	FLuc inh	Bst PK mod	HADH2 inhib
N#CCCn1c(=O)c(-c2ccc(Cl)cc2)nc2cnc(OCc3ccccc3)nc21	14.2%	13.8%	0.5%	0.4%[11.4 µM]	.	17.5%
CC1=C(C(=O)OC(C)C)C(c2cccnc2)C2=C(CCCC2=O)N1 (stereo not given)	31.6µM*	-19.9%	-3.2%	-7.8%	.	25.1µM*
O=C(NCc1ccc2c(c1)OCO2)c1ccccn1	1.3%	-3.4%	2.2%	0.1%	>57	18.7%
Cn1c2ccccc2c2c(C(=O)N3CCN(c4ccccn4)CC3)cn(C3CCCC3)c(=O)c21	25.1µM*	-11.7%	-15.8%	-1.7%	>57	-27.6%
N#Cc1ccc(CN2CCCC3(CCNCC3)C2)cc1	-10.6%	6.9%	0.2%	2.2%[11.4 µM]	.	7.9%
O=c1c(-c2ccccc2)nc2cnc(N3CCNCC3)nc2n1Cc1ccc(F)cc1	7.94µM*	15.2%	-3.6%	0.4%[11.4 µM]	.	22.6%
O=C(CSc1nc2ccccc2c(=O)n1CCCO)NCc1ccccc1	3.8%	-16.5%	6.6%	2.6%	>57	2.4%
COc1ccc(C2C=C(C)Nc3nc(SC)nn32)cc1 (stereo not given)	25.1µM*	-10.7%	-5.7%	2.5%	>57	25.1µM*
CCn1c(=N)c(C(=O)NC)cc2c(=O)n3cccc(C)c3nc21	3.98µM*	0.8%	-24.8%	6.3%	>57	i
CSc1nnc2c3c4c(sc3nc(-n3nc(C)cc3C)n12)COC(C)(C)C4	25.1µM*	-9.8%	3.0%	-1.8%	>57	-14.6%
O=C1C2=CC[C@H]3C(=O)N(Cc4ccc5c(c4)OCO5)C(=O)[C@@H]3[C@@H]2[C@H](O)[C@@H]2O[C@H]12	-11.4%[11.4 µM]	6.6%[11.5 µM]	-7.4%[11.4 µM]	0.3%[11.4 µM]	.	-18.4%[11.4 µM]
